Hits are enriched below; roughly 6.3% of the tested compounds scored in any of these assays.
VP16 counter – Gal4-VP16 reporter inhibition counter-screen; Potency, µM (highest dose often 53.6 µM), usual class: inhibitors; hit rate 3.5% among 310,000; AID 2546; Drosophila S2 Gal4-VP16 UAS-luciferase, luminescence, 20 h;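 note: Gal4-VP16 expression switched on by copper sulfate through the metallothionein promoter; nearly all actives have a fitted effect of over 50% in size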
ATXN2 expr inh – reduces ATXN2 reporter expression in HEK-293 cells; HEK-293 ATXN2-luciferase reporter, luminescence, 24 h; Potency, µM (top dose mostly 57 µM), most hits filed as inhibitors; hit rate 0.72% among 360,000; AID 1745845; note: nearly all actives have a fitted effect of over 55% in size
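ATXN2-luciferase reporter cells (luciferase flanked by upstream and downstream ATXN2 gene portions) were treated 24 h at 37 °C with compounds at up to 57 uM. SteadyGlo luminescence gave expression; GF-AFC fluorescence gave viability.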
ATXN viability – viability counter-screen for ATXN expression inhibitors | S2 cells (HEK-293 line with an ATXN2-luciferase reporter) viability, CellTiter-Fluor protease fluorescence, 24 h | Potency, µM (highest dose often 56.7 µM), usual class: cytotoxic | hit rate 0.49% among 400,000 | AID 651635; note: nearly all actives have a fitted effect of over 40% in size
TGFb SMAD3 inh – TGF-b pathway inhibition; HepG2 CAGA-GFP TGF-b/SMAD3 reporter, GFP fluorescence, 18 h; TGF-beta stimulated, 500 pg/mL final; Potency, µM (titrated, usually from 46.1 µM), usual class: inhibitors; hit rate 1.2% among 410,000; note: nearly all actives have a fitted effect of over 65% in size
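First, reporter cells (HEPG2 CAGA-GFP) rested 2 h at 37 degrees C. Next, compounds were pinned in and TGF-beta added to 500 pg/mL final. After 18 h, GFP was imaged per cell and summed per well.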
RORgamma inh – blocks mouse ROR gamma transcriptional activity; Drosophila S2 Gal4-RORgamma UAS-luciferase reporter, 20 h; hit rate 5.4% among 310,000; P51450; Potency, µM (doses to about 53.6 µM), usual class: inhibitors; note: nearly all actives have a fitted effect of over 60% in size
Target sequence (P51450 whole entry, looked up, the tested form may be a part): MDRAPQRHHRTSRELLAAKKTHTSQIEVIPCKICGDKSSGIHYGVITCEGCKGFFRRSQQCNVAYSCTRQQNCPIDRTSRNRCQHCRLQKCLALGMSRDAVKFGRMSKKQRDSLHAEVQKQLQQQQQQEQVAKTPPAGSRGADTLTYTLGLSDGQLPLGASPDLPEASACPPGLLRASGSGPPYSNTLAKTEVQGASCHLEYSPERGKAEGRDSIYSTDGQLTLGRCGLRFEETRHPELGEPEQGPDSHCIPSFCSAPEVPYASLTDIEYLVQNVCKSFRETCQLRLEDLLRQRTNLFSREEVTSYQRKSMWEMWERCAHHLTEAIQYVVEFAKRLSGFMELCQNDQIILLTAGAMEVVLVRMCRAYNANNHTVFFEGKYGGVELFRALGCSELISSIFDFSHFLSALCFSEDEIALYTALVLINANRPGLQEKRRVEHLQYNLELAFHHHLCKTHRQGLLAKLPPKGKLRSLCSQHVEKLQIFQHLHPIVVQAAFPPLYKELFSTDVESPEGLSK
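ROR gamma transcriptional activity was tracked as Gal4-UAS luciferase output in stably transfected Drosophila Schneider cells, with compound added 1 hr before 700 uM copper sulfate induction and a 20 hr ambient-temperature incubation.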
HepG2 tox – HepG2 cytotoxicity, counter-screen for TGF-b inhibitors | HepG2 CAGA-GFP viability, ATP luminescence, 18 h | Potency, µM (top dose mostly 46.1 µM), usual class: cytotoxic | hit rate 0.76% among 410,000 | AID 588856
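CellTiter-Glo luminescence gave cytotoxicity after 18 hours at 37 degrees C. The cells were HepG2 CAGA-GFP in 1% FBS DMEM, stimulated with 500 pg/mL TGF-beta after compound addition. %Activity was normalised to no-cell wells (complete cell-killing) and DMSO (no toxicity), and curves were fitted and classified.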
A number is an active result; 0 = inactive; ? = inconclusive; - = no result given; ! = a repeat was not active; [ ] = dose if it differs, or a comment. Calls come from the whole dose curve; as a rule, active = well fitted curve in the direction sought with a large enough effect; inconclusive = small, poorly fitted or top-dose-only effect, or another doubt; inactive = no such curve, though single readings can be large; an effect the other way counts as inactive or inconclusive.

SMILES | VP16 counter | ATXN2 expr inh | ATXN viability | TGFb SMAD3 inh | RORgamma inh | HepG2 tox
CC(C)Oc1cc(F)ccc1-c1cc(C(=O)NC2CCCCC2)[nH]n1 | - | 0 | ? | 0 | - | 0
CC(C)c1ccc(C(=O)N2CCOCC2c2cc(C(=O)Nc3ccccc3)no2)cc1 (stereo not drawn) | - | 0 | 0 | 0 | - | 0
Cc1cnc(NC(=O)CSc2nnc(Cc3ccccc3)o2)s1 | 0 | 0 | 0 | 0 | 10µM | 0
Cc1ccccc1N=CC1=C(O)c2ccccc2C1=O | 1.26µM | ? | ? | 0 | 0.199µM | 0
O=C(CN1CCCCC1)Nc1nc(-c2ccc(Cl)cc2)cs1 | 0 | 0 | 0 | 0 | 0 | 0
COC(=O)c1ccc(NC(=O)CC2C(=O)N(c3cccc(F)c3)C(=O)N2CC(C)C)cc1 (stereo not drawn) | - | 0 | 0 | 0 | - | 0
C[C@H]1Cn2cnc(C(=O)NCC(=O)OC(C)(C)C)c2C(=O)N1 | - | 0 | 0 | 0 | - | 0
CC(C)NC(=O)c1ccc2c(c1)N(Cc1cccc(Cl)c1)C(=O)c1ccccc1S2=O (stereo not drawn) | - | - | - | 0 | - | 0
COc1ccccc1CN(Cc1nc2ccccc2c(=O)[nH]1)C(=O)Nc1ccccc1 | ? | 0 | 0 | 0 | 10µM | 0
CCCCCC(=O)N=Nc1c(O)[nH]c2ccc([N+](=O)[O-])cc12 | 0 | 0 | ? | 0 | 0 | 0
CCN(CC)CC(=O)Nc1nc(-c2ccc(Cl)cc2)cs1 | 20µM | 0 | ? | 0 | 8.9µM | 0
C[C@]12c3[nH]c4ccc(Cl)cc4c3CCN1C(=O)[C@@H](CC(=O)NCCN1CCOCC1)C[C@@H]2C(=O)N1CCOCC1 | - | 0 | 0 | 0 | - | 0
CCCCNc1cc(C)nc(NCc2ccccc2)n1 | 7.08µM | ? | ? | ? | ? | 0
COc1ccc(N2C(=O)CC(Sc3nnc(-c4ccccc4)o3)C2=O)cc1 (stereo not drawn) | ? | - | - | 0 | 5.6µM | 0
COC(=O)c1cc(C)nc2c1c(=O)nc(SCc1ccccc1C)n2C1CC1 | - | - | - | 0 | - | 0
CC(C)(C)n1nnnc1C(c1cc2ccccc2o1)N1CCCCC1 (stereo not drawn) | - | 0 | ? | - | - | -
CCCCCCCCCCOC(=O)Cn1c(COc2cccc(C)c2)[n+](C)c2ccccc21 | 11.2µM | 0 | 0 | ? | 0 | 0
C[C@H]1CCC/C=C/[C@@H]2C[C@H](O)C[C@H]2[C@H](O)[C@H](S(=O)c2ccc(O)cc2)CC(=O)O1 (stereo partly drawn) | - | ? | ? | 0.126µM | - | 0
CCOc1ccc(NC(=S)Nc2cccnc2)cc1 | 0 | 0 | - | 0 | ? | 0
O=C(Nc1nc2ccccc2n1CCN1CCOCC1)c1ccc(Cn2cc([N+](=O)[O-])cn2)o1 | ? | 0 | 0 | 0 | 11.2µM | 0
S=C(NCCCc1ccccc1)Nc1ccccc1 | 3.98µM | 0 | 0 | 0 | 15.8µM | 0
Cc1c(CCOC(=O)c2ccc(Cl)cc2Cl)sc[n+]1CC(=O)c1ccc(Br)cc1 | - | - | 0 | ? | - | 14µM
COC(=O)N/N=C\c1c(C)[nH]n(-c2ccccc2)c1=O | ? | 0[11.3 µM] | 0 | 0 | 11µM | 0
CSc1sc(-c2ccnc(=S)[nH]2)c(-c2ccccc2)c1C#N | 0 | 0 | 0 | 0 | 0 | 0
CCc1sc(C(=O)Nc2cccc(C(C)=O)c2)cc1C | ? | 0 | 0 | 0 | 7.9µM | 0
SMILES | VP16 counter | ATXN2 expr inh | ATXN viability | TGFb SMAD3 inh | RORgamma inh | HepG2 tox
COc1ccccc1NC(=O)COC(=O)C1C2CC3OC(=O)C1C3C2 (stereo not drawn) | 0 | 0 | 0 | 0 | ? | 0
O=C(Cc1csc(Nc2nc(=S)[nH]c3ccccc23)n1)N1CCN(c2cccc(C(F)(F)F)c2)CC1 | 7.1µM | 0 | - | 0 | 0.63µM | 0
O=C(N/N=C/c1c(O)ccc2ccccc12)C(=O)N1CCCC1 | - | - | 0 | 0 | - | 0
Cc1ccccc1-c1nc(CN2CCC(C(=O)O)CC2)c(C)o1 | 0 | 0 | 0 | 0 | 0 | 0
O=C(C[n+]1ccc(-c2ccccc2)cc1)Nc1ccc([N+](=O)[O-])cc1 | 0 | - | 0 | 0 | 0 | 0
Cn1ccsc1=NC(=O)c1ccc([N+](=O)[O-])o1 | 0 | 0 | 0 | 28µM | 0 | 0
